Results published in PubChem BioAssay AID1628 (Sanford-Burnham Center for Chemical Genomics, 2009).
The campaign covered roughly 190,000 compounds. About 930 (0.49%) were called active.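 Rule for the calls: active = z-score of insulin promoter reporter brightness in nuclei below -3 at 5 µM, with at least 500 cells counted; inconclusive = wells with under 500 cells, flagged as toxic or sparse; inactive = the rest.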 The list shows a part of the results. Entries with a potency or affinity are not part of this list.

assay: decrease of insulin promoter-GFP reporter – imaging, high-content screening, mouse beta cells (AID 1628); details: MIN6 insulin promoter GFP reporter, at 5 µM, stronger effect = lower value

z-score, active:
CCOC(=O)c1c(NC(=O)COC(=O)c2cc(OC)c(OC)cc2[N+](=O)[O-])sc(C)c1C -7.34
O=C(CN1CCN(Cc2ccc(Cl)cc2)C1=O)NCCCN1CCN(c2ccc(F)cc2)CC1 -4.01
COc1ccccc1CNC(=O)COC(=O)c1ccc(S(=O)(=O)N2CCCC2)cc1 -5.2
c1ccc(CN2CCN(c3nc(NCc4ccco4)c4ccccc4n3)CC2)cc1 -3.17
CCCCn1c(CCC(=O)O)nc2cc(S(=O)(=O)N(C)C)ccc21 -3.06
CC1Cn2c(nnc2C23CC4CC(CC(C4)C2)C3)S1 (configuration not stated) -3.06
CC(C)Cn1c(N)c(C(=O)COC(=O)c2ccc3c(c2)OCCO3)c(=O)n(C)c1=O -4.98
CCN(CC)c1ccc(/C=N/NC(=O)c2cccc(S(=O)(=O)N3CCOCC3)c2)c(O)c1 -6.39
COc1cccc(NC(=O)CSc2nc3ccccc3c(=O)n2CCCC(=O)N2CCCC2)c1 -4.63
COc1ccc(S(=O)(=O)N2CCN(c3ncnc4c(-c5ccccc5)nsc34)CC2)cc1 -3.2
CCN(CC)S(=O)(=O)c1cccc(-c2n[nH]c(=S)n2/N=C/c2ccc(C(=O)OC)cc2)c1 -4.66
CCN(CC)CC(O)COc1ccc2c(c1)c(C(C)=O)c(C)n2-c1ccccc1 (configuration not stated) -3.02
Cc1cc2c(ncn2C)c(NS(=O)(=O)c2ccccc2Cl)c1C -4.59
CC(C)c1nc2oc3c(N4CCN(C)CC4)ncnc3c2c2c1CCC2 -3.12
COc1cc(-c2noc(C3CCCN(S(=O)(=O)c4cccc(Cl)c4)C3)n2)cc(OC)c1OC (configuration not stated) -3.23

z-score, inactive:
Cn1ccnc1Sc1nc(Nc2cccc(Cl)c2)nc(N2CCOCC2)n1 -0.82
CN(C)S(=O)(=O)c1ccc(NC(=O)C2COc3ccccc3O2)cc1 (configuration not stated) 2
COC(=O)c1ccc(OCCn2cnc3ccccc3c2=O)cc1 0.57
CC1=NN(c2ccccc2)C(=O)C1/C=C1\NC(=S)NC1=O (configuration not stated) 3.53
Nc1c(C(=O)c2ccccc2)sc2nsc(SCCN3CCCC3)c12 6.03
O=C(CC(=O)Nc1ccccn1)Nc1ccccn1 -0.03
CN(C)c1ccc(/C=C/c2ccc3ccccc3n2)cc1 7.29
O=C(Cn1cnc2c(cnn2-c2ccc(F)cc2)c1=O)N1CCCc2ccccc21 1.13
CN(C)S(=O)(=O)Oc1cccc(C(=O)Nc2ccc([N+](=O)[O-])cc2)c1 3.38
CCc1ccc(NC(=O)c2cc(C(C)C)on2)cc1 3.36
Nc1c(C(=O)N/N=C/c2cccnc2)oc2nc(-c3ccccc3)cc(-c3ccco3)c12 4.08
CCOC(=O)N1CCN(/C=C(\C#N)c2nc3ccccc3s2)CC1 3.47
O=[N+]([O-])c1ccc(N/N=C/c2c[nH]c3ccccc23)cc1 3.11
CN1C=CC2=C(C#N)C(N)C(C#N)(C#N)C(c3ccccc3)C2C1 (configuration not stated) 10.1
Cc1cccc(NC(=O)CCNS(=O)(=O)c2cccc3nonc23)c1 0.73
Cc1cc(F)c(F)c(C(=O)N2CCOCC2)c1 1.59
CN1CC=C2C(C#N)=C(N)C(C#N)(C#N)[C@H](c3cccc(Cl)c3)C2C1 (some centres not stated) 15.9
CC1CCCC(C)N1C(=O)CSc1nnc(-c2cccs2)o1 (configuration not stated) 3.46
O=[N+]([O-])c1cc(S(=O)(=O)/N=C(/c2ccccc2)N2CCOCC2)ccc1Cl 1.77
O=C(COc1ccccc1)N1CCN=C1c1ccccc1 3.07
COc1c2ccoc2nc2c(OC)c(O)ccc12 -0.14
CCOC(=O)c1sc(=S)n(-c2ccccc2)c1N(C(C)=O)C(C)=O 1.57
COc1ccc(OC)c(-n2c(=S)[nH]c3c(sc(=S)n3-c3ccccc3)c2=O)c1 5.22
N#C/C(=C/c1ccc(N2CCOCC2)o1)C(=O)Nc1ccccc1 4.15
O=c1[nH]c(CN2CCN(Cc3ccc4c(c3)OCO4)CC2)nc2sc3c(c12)CCC3 3.55
COc1ccc(C(=O)Nn2cnnc2)cc1OC 4.36
Cc1cc(C)n(C(=O)CCC2COc3ccccc3O2)n1 (configuration not stated) 3.53
CCCCN(CC)CCNC(=O)c1cc2c(C)nc3ccccc3c2o1 0.65
CN1CCN(C2=CC3=CC(=C(C#N)C#N)CCC3CC2)CC1 (configuration not stated) 10.9
O=C(c1ccccn1)N1CCN(S(=O)(=O)c2ccc3ccccc3c2)CC1 3.58
COC(=O)CCC(NC(=O)c1cc(C)oc1C)C(=O)OC (configuration not stated) 0.79
O=C(O)c1ccc(N2C(=O)Nc3ccccc3N2O)cc1 2.34
